# According to PMC7862700, “An all-to-all approach to the identification of sequence-specific readers for epigenetic DNA modifications on cytosine”:
# Assays:
# Experiment in all cases: DAPPL (digital affinity profiling via proximity ligation, sequencing); 10 mM Tris-HCl pH 7.5, 50 mM NaCl, 1 mM DTT, 4% glycerol, room temperature, 30 min; GST-TFs on glutathione beads, 16-mer random dsDNA library, 0.1% formaldehyde crosslink after washing; high values mean tight binding
# Details in all cases: protein: recombinant; tags: N-terminal GST; dsDNA, one strand shown
# FLI1 = target: T1, FLI1 (Homo sapiens, UniProt Q01543 1-452)
# T1 sequence: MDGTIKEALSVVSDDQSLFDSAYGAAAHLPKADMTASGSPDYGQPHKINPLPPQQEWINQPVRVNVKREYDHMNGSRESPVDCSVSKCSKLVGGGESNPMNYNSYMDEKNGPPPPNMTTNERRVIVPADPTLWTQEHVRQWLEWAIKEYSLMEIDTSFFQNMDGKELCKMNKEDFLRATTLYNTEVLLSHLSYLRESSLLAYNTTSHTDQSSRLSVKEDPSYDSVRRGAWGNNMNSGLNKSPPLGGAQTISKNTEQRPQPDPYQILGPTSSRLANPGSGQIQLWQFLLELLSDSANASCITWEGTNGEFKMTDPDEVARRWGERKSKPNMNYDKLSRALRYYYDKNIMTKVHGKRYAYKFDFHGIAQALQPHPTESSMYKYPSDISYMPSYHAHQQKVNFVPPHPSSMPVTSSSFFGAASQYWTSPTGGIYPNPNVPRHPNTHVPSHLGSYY
# Procedure, shortened: (§1)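 Binding signal is each hexamer's read frequency for a factor divided by its frequency in the tag-only sample. The factors were GST-fused human transcription factors from yeast, captured on glutathione beads, DNA-barcoded and pooled with that sample. Pools were incubated with 200 nmole of a random double-stranded 16-mer DNA library in Tris/NaCl/DTT/glycerol buffer at room temperature for 30 min, then washed, crosslinked with 0.1% formaldehyde, proximity-ligated with BsaI/T4 ligase (1 h, 37 °C), PCR-amplified and sequenced on an Illumina NextSeq500.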
# ELK1 = target: T2, ELK1 (Homo sapiens, UniProt P19419 1-428)
# T2 sequence: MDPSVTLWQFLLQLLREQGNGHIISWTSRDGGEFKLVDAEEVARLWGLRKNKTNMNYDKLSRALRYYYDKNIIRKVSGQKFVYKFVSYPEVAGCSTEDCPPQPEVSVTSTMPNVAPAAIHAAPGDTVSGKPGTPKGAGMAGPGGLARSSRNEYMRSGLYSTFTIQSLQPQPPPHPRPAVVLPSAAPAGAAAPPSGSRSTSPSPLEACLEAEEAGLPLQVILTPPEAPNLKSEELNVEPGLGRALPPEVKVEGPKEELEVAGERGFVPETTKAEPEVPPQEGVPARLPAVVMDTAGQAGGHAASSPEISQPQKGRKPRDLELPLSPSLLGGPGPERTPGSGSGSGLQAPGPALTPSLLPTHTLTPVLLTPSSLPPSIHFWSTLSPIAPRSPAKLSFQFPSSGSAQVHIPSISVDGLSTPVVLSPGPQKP
# Procedure, shortened: as §1
# GABPA = target: T3, GABPA (Homo sapiens, UniProt Q06546 1-454)
# T3 sequence: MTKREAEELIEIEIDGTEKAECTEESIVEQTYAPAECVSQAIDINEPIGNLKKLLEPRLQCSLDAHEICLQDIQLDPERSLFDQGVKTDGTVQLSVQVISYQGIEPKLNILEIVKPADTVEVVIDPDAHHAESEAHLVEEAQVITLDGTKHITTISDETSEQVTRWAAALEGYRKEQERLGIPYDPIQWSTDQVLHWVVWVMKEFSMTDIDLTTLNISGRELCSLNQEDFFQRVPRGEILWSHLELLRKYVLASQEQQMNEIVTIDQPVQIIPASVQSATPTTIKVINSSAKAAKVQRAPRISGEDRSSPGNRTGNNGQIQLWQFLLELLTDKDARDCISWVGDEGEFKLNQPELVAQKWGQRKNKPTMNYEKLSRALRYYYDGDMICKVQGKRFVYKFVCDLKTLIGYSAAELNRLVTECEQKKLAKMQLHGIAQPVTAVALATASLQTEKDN
# Procedure, shortened: as §1
# ERG = target: T4, ERG (Homo sapiens, UniProt P11308 1-479)
# T4 sequence: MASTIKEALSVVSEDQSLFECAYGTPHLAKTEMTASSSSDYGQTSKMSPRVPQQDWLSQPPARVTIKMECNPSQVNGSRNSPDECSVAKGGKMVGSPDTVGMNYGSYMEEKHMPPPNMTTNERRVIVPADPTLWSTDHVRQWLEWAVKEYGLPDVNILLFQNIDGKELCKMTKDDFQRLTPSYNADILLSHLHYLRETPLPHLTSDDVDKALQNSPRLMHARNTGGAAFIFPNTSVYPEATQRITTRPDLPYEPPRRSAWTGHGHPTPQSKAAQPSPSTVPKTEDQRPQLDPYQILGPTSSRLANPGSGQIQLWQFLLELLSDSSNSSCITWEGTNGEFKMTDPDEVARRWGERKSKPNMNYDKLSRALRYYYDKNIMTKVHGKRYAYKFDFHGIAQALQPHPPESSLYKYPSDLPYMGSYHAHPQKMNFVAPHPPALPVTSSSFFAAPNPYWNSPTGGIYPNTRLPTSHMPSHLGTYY
# Procedure, shortened: as §1
# ELF1 = ELF1 (Homo sapiens, UniProt P32519 1-619)
# Procedure, shortened: as §1
# EHF = target: T5, EHF (Homo sapiens, UniProt Q9NZC4 1-300)
# T5 sequence: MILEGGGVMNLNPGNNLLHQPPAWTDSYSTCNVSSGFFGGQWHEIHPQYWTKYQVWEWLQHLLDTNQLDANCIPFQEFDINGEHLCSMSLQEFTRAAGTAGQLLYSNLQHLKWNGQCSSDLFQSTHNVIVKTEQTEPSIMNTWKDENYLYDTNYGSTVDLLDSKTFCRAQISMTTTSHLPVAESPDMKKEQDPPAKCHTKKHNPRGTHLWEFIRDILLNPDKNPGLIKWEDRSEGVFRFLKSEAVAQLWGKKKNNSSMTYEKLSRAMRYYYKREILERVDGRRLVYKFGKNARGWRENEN
# Procedure, shortened: as §1
# SPI1 = SPI1 (Homo sapiens, UniProt P17947 1-270)
# Procedure, shortened: as §1
# SPIB = SPIB (Homo sapiens, UniProt Q01892 1-262)
# Procedure, shortened: as §1
# ELK3 = target: T6, ELK3 (Homo sapiens, UniProt P41970 1-407)
# T6 sequence: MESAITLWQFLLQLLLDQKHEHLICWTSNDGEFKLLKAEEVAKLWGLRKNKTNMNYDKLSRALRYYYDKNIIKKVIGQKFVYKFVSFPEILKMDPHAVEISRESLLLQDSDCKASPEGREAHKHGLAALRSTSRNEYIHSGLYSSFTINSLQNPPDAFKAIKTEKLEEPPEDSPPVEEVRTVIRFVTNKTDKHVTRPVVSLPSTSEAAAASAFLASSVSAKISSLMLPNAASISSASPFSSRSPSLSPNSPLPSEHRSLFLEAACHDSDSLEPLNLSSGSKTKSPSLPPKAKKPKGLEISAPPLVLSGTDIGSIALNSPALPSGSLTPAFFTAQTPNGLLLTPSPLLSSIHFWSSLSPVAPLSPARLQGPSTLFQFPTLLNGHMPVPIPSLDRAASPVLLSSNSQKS
# Procedure, shortened: as §1
# Chain of ELF1 (P32519 whole entry): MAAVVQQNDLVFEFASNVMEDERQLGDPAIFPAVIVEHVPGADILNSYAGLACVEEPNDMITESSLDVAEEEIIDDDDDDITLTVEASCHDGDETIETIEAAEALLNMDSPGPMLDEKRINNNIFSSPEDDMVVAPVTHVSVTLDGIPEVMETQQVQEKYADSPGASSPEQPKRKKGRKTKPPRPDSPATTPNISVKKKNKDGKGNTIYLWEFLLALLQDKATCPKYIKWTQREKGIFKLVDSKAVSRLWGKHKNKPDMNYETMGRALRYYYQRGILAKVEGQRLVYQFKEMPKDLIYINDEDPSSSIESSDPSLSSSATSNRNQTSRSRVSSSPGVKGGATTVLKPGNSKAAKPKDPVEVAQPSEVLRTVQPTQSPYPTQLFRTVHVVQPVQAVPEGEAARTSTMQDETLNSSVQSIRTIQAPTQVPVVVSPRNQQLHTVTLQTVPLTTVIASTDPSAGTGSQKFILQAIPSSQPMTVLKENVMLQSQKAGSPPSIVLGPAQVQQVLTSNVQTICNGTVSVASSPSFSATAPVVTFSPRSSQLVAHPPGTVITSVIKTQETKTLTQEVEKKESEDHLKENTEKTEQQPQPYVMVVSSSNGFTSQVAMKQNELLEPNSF
# Chain of SPIB (Q01892 whole entry): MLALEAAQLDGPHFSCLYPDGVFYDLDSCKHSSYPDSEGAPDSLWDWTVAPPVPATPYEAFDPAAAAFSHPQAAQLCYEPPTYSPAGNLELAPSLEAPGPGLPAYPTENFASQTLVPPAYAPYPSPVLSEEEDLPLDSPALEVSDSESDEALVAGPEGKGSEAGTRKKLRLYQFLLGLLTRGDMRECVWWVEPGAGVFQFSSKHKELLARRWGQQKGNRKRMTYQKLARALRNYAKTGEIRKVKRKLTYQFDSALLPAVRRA
Sequence,binding signal (FLI1),binding signal (ELK1),binding signal (GABPA),binding signal (ERG),binding signal (ELF1),binding signal (EHF),binding signal (SPI1),binding signal (SPIB),binding signal (ELK3)
TATTAA,"1.17 fold enrichment (6-mer frequency, TF over GST control)","1.13 fold enrichment (6-mer frequency, TF over GST control)","1.16 fold enrichment (6-mer frequency, TF over GST control)","1.12 fold enrichment (6-mer frequency, TF over GST control)","1.22 fold enrichment (6-mer frequency, TF over GST control)","1.09 fold enrichment (6-mer frequency, TF over GST control)","1.06 fold enrichment (6-mer frequency, TF over GST control)","1.23 fold enrichment (6-mer frequency, TF over GST control)","1.2 fold enrichment (6-mer frequency, TF over GST control)"
TTACCC,"1.3 fold enrichment (6-mer frequency, TF over GST control)","1.44 fold enrichment (6-mer frequency, TF over GST control)","1.3 fold enrichment (6-mer frequency, TF over GST control)","1.34 fold enrichment (6-mer frequency, TF over GST control)","1.38 fold enrichment (6-mer frequency, TF over GST control)","1.43 fold enrichment (6-mer frequency, TF over GST control)","1.35 fold enrichment (6-mer frequency, TF over GST control)","1.45 fold enrichment (6-mer frequency, TF over GST control)","1.39 fold enrichment (6-mer frequency, TF over GST control)"
CCTAAG,"1.09 fold enrichment (6-mer frequency, TF over GST control)","1.14 fold enrichment (6-mer frequency, TF over GST control)","1.12 fold enrichment (6-mer frequency, TF over GST control)","1.16 fold enrichment (6-mer frequency, TF over GST control)","1.19 fold enrichment (6-mer frequency, TF over GST control)","1.18 fold enrichment (6-mer frequency, TF over GST control)","1.06 fold enrichment (6-mer frequency, TF over GST control)","1.21 fold enrichment (6-mer frequency, TF over GST control)","1.17 fold enrichment (6-mer frequency, TF over GST control)"
CCTTAA,"1.38 fold enrichment (6-mer frequency, TF over GST control)","1.24 fold enrichment (6-mer frequency, TF over GST control)","1.27 fold enrichment (6-mer frequency, TF over GST control)","1.31 fold enrichment (6-mer frequency, TF over GST control)","1.35 fold enrichment (6-mer frequency, TF over GST control)","1.34 fold enrichment (6-mer frequency, TF over GST control)","1.4 fold enrichment (6-mer frequency, TF over GST control)","1.45 fold enrichment (6-mer frequency, TF over GST control)","1.2 fold enrichment (6-mer frequency, TF over GST control)"
GATTCT,"1.28 fold enrichment (6-mer frequency, TF over GST control)","1.22 fold enrichment (6-mer frequency, TF over GST control)","1.29 fold enrichment (6-mer frequency, TF over GST control)","1.21 fold enrichment (6-mer frequency, TF over GST control)","1.26 fold enrichment (6-mer frequency, TF over GST control)","1.26 fold enrichment (6-mer frequency, TF over GST control)","1.3 fold enrichment (6-mer frequency, TF over GST control)","1.27 fold enrichment (6-mer frequency, TF over GST control)","1.33 fold enrichment (6-mer frequency, TF over GST control)"
TTTGAA,"1.22 fold enrichment (6-mer frequency, TF over GST control)","1.09 fold enrichment (6-mer frequency, TF over GST control)","1.2 fold enrichment (6-mer frequency, TF over GST control)","1.21 fold enrichment (6-mer frequency, TF over GST control)","1.23 fold enrichment (6-mer frequency, TF over GST control)","1.24 fold enrichment (6-mer frequency, TF over GST control)","1.2 fold enrichment (6-mer frequency, TF over GST control)","1.2 fold enrichment (6-mer frequency, TF over GST control)","1.17 fold enrichment (6-mer frequency, TF over GST control)"
TGACTT,"1.38 fold enrichment (6-mer frequency, TF over GST control)","1.5 fold enrichment (6-mer frequency, TF over GST control)","1.38 fold enrichment (6-mer frequency, TF over GST control)","1.53 fold enrichment (6-mer frequency, TF over GST control)","1.44 fold enrichment (6-mer frequency, TF over GST control)","1.43 fold enrichment (6-mer frequency, TF over GST control)","1.68 fold enrichment (6-mer frequency, TF over GST control)","1.52 fold enrichment (6-mer frequency, TF over GST control)","1.27 fold enrichment (6-mer frequency, TF over GST control)"
TATGGA,"1.07 fold enrichment (6-mer frequency, TF over GST control)","1.13 fold enrichment (6-mer frequency, TF over GST control)","1.09 fold enrichment (6-mer frequency, TF over GST control)","1.15 fold enrichment (6-mer frequency, TF over GST control)","1.06 fold enrichment (6-mer frequency, TF over GST control)","1.26 fold enrichment (6-mer frequency, TF over GST control)","1.07 fold enrichment (6-mer frequency, TF over GST control)","1.17 fold enrichment (6-mer frequency, TF over GST control)","1.12 fold enrichment (6-mer frequency, TF over GST control)"
